Reference: PubChem BioAssay (NCI)
About 79,000 compounds went through this panel and 15% of them were active in at least one assay; those are over-represented in the sample as a whole. The source made the active and inactive calls. Rule as the data show it: active = growth inhibition above about 70%; inactive = the rest.

Assay: NCI Yeast Anticancer Drug Screen. Data for the rad52 strain (AID 147);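 also: 0% = growth of vehicle-treated control cultures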
Settings: S. cerevisiae rad52 mutant growth inhibition, hits give high values
Protocol: Growth inhibition of yeast strains with defined genetic alterations is measured as a screen for potential anti-cancer activity. Selected strains with alterations in DNA damage repair or cell cycle control were exposed to compounds and growth inhibition was measured relative to vehicle treated controls. The strain used in this assay is rad52

Measured: growth inhibition

CCN(CC)CC[n+]1ccc2c(C)c3[nH]c4ccc(O)cc4c3c(C)c2c1
active: at 33.0 µM 87% | at 100.0 µM 95%
inactive: at 1.2 µM 13% | at 3.7 µM 41% | at 11.0 µM 67%

Nc1ccn(C2OC(CO)C3[O][Sn]([c]4ccccc4)([c]4ccccc4)[O]C32)c(=O)n1 (stereo not given)
active: at 100.0 µM 84%
inactive: at 1.2 µM 3% | at 3.7 µM 3% | at 11.0 µM 21% | at 33.0 µM 46%

FC(F)(F)c1cc(NC(=S)N2c3ccccc3-n3cccc3C2c2cccnc2)cc(C(F)(F)F)c1 (stereo not given)
inactive: at 1.2 µM -3% | at 3.7 µM -5% | at 11.0 µM -9% | at 33.0 µM -3% | at 100.0 µM -4%

O=[N+]([O-])c1ccc(=S)[nH]c1
active: at 100.0 µM 93%
inactive: at 1.2 µM 1% | at 3.7 µM 0% | at 11.0 µM -1% | at 33.0 µM 49%

c1ccc(-c2ccnc3c2ccc2c(-c4ccccc4)ccnc23)cc1
active: at 33.0 µM 99% | at 100.0 µM 99%
inactive: at 1.2 µM 4% | at 3.7 µM 21% | at 11.0 µM 50%

CC(=O)Nc1ccc(SC(C)=O)cc1
inactive: at 1.2 µM 0% | at 3.7 µM -21% | at 11.0 µM -2% | at 33.0 µM 58%
active: at 100.0 µM 86%

CC(=O)Nc1ccc(/C=C(\C#N)c2ccc(C)cc2)cc1
inactive: at 1.2 µM -10% | at 3.7 µM 0% | at 11.0 µM -5% | at 33.0 µM -2% | at 100.0 µM 1%

CC(C)(CN1CCCCC1)C(=O)CC(SCCS(=O)(=O)O)c1ccc(Br)cc1 (stereo not given)
inactive: at 1.2 µM 1% | at 3.7 µM 6% | at 11.0 µM 9% | at 33.0 µM 22% | at 100.0 µM 54%
